Legend:
Conditions in all cases: Compound Concentration (nM):1000
SIK = tested on: T1, SIK
T1 construct: gene SIK1

SLK = tested on: SLK
SNARK = tested on: T2, SNARK
T2 construct: gene NUAK2

SNRK = tested on: SNRK
SRC = tested on: SRC
SRMS = tested on: SRMS
SRPK1 = tested on: SRPK1
SRPK2 = tested on: SRPK2
SRPK3 = tested on: SRPK3
STK16 = tested on: STK16
STK33 = tested on: STK33
STK35 = tested on: STK35
STK36 = tested on: STK36
STK39 = tested on: STK39
SYK = tested on: SYK
SgK110 = tested on: SgK110
TAK1 = tested on: T3, TAK1
T3 construct: gene MAP3K7

TAOK1 = tested on: TAOK1
TAOK2 = tested on: TAOK2
TAOK3 = tested on: TAOK3
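Note: KINOMEscan scanMAX binding as percent activity remaining versus control; lower means stronger binding.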

Structure (SMILES)	Percent Control (SIK) [%]	Percent Control (SLK) [%]	Percent Control (SNARK) [%]	Percent Control (SNRK) [%]	Percent Control (SRC) [%]	Percent Control (SRMS) [%]	Percent Control (SRPK1) [%]	Percent Control (SRPK2) [%]	Percent Control (SRPK3) [%]	Percent Control (STK16) [%]	Percent Control (STK33) [%]	Percent Control (STK35) [%]	Percent Control (STK36) [%]	Percent Control (STK39) [%]	Percent Control (SYK) [%]	Percent Control (SgK110) [%]	Percent Control (TAK1) [%]	Percent Control (TAOK1) [%]	Percent Control (TAOK2) [%]	Percent Control (TAOK3) [%]
COc1cc2ncn(-c3cc(O[C@H](C)c4ccccc4Cl)c(C(N)=O)s3)c2cc1OC [GSK237701A]	100	0.4	4.3	91	79	92	100	100	100	60	100	90	98	94	78	100	78	54	79	71
CCS(=O)(=O)c1ccc(OC)c(Nc2ncc(-c3cccc(F)c3)o2)c1 [GW621970X]	100	100	100	100	19	67	92	97	100	38	95	100	100	100	81	100	100	87	100	100
COc1ccc2[nH]c3c4[nH]c5ccc(OC)cc5c4c4c(c3c2c1)C(=O)NC4=O [GW296115X]	67	96	59	56	87	100	86	94	100	74	33	80	70	100	73	100	20	100	96	96
COc1ccccc1-c1cc(/C=C2\C(=O)Nc3ncc(Br)cc32)cc(Br)c1O [GW442130X]	100	100	89	100	91	100	100	100	100	87	100	100	100	67	100	100	81	93	100	89
COc1ccc2cc(-c3c(-c4ccncc4)nc(-c4ccc(S(C)(=O)=O)cc4C)n3C)ccc2c1 [SB-633825]	96	1.7	82	91	82	85	90	76	83	93	89	57	82	66	78	85	80	84	77	74
COc1ccc2c(-c3ccnc(Nc4cccc(OC(F)(F)F)c4)n3)cnn2n1 [GW810372X]	100	100	73	98	100	99	88	87	92	9.4	90	100	100	86	83	100	95	73	98	100
NS(=O)(=O)c1ccc(N/N=C2\C(=O)Nc3ccc(C(=O)NCCc4c[nH]cn4)cc32)cc1 [GW300660X]	100	100	6.9	100	100	90	86	100	76	34	67	100	100	100	100	100	18	75	93	86
COc1cc(C=NNc2ncnc3c2cnn3-c2ccccc2)ccc1O [GW513184X]	79	79	87	100	59	100	33	100	100	100	100	80	82	100	38	100	59	100	100	95
Cl.O=S1CCN(Cc2ccc(-c3ccc4ncnc(Nc5ccc(OCc6ccccc6)c(F)c5)c4c3)o2)CC1 [GW576924A]	100	100	96	100	100	100	100	100	78	100	84	100	100	100	100	100	100	100	100	100
COc1cc2ncnc(Nc3ccc4c(cnn4Cc4ccccc4)c3)c2cc1OC.Cl [GW282449A]	100	77	100	100	100	50	92	100	97	100	98	100	100	100	77	100	100	100	100	100
